Results reported in article PMC4336329 (PLoS ONE, 2015).
Hit rate of the full screen: of about 310,000 compounds, about 14,000 (4.5%) showed an effect of 50% or more. The effect is printed as a negative number. The list comes from a sample in which strong results are over-represented; it also holds similar structures and randomly drawn compounds.

Molecular target: human ether-à-go-go-related gene (hERG) potassium channel (human, UniProt Q12809)
Assay: primary screen, population patch clamp on CHO cells stably expressing hERG; higher = less effect of the substance
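Also: peak tail current of the secondary pulse compared with the same well before compound.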

human ether-à-go-go-related gene (hERG) potassium channel, sequence (Q12809 whole entry, looked up): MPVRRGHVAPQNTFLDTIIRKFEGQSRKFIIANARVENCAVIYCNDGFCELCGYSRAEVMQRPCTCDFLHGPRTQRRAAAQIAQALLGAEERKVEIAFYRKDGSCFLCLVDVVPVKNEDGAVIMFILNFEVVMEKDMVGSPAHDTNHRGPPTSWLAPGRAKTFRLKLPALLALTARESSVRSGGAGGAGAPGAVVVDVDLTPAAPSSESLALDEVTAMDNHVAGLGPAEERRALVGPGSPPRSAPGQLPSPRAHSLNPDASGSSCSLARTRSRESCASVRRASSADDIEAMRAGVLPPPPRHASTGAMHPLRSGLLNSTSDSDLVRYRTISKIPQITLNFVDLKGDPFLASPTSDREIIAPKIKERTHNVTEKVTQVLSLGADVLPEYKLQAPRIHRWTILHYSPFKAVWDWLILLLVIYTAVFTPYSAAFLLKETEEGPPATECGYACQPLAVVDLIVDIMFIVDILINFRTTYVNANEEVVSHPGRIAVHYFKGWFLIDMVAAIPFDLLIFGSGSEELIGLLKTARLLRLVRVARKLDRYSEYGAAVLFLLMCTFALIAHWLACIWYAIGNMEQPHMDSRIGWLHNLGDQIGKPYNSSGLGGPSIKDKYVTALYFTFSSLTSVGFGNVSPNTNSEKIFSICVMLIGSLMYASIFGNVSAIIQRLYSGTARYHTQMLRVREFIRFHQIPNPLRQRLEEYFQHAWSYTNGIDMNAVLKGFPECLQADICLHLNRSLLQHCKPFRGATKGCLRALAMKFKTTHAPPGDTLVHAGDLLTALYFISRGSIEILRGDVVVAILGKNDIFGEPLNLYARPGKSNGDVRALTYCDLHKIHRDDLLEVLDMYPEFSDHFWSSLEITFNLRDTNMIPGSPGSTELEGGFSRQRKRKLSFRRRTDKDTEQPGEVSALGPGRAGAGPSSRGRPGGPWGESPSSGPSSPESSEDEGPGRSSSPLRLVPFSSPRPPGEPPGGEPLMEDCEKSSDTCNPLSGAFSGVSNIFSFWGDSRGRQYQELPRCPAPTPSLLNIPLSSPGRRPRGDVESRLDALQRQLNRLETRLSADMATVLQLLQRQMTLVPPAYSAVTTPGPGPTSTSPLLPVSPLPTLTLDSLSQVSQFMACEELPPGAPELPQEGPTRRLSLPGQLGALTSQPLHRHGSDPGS

| SMILES | hERG current change (%, negative = inhibition) at 10uM [%] |
| --- | --- |
| COc1ccc(OC)c(NC(=O)CN2CCC(NC(=O)c3ccccc3C)CC2)c1 | -12.3 |
| COc1cc(C(NC=O)C(=O)Nc2c(C)cccc2C)ccc1O (centres unmarked) | 15.1 |
| CC(=O)N1CCN(CC(=O)Nc2cccc(S(=O)(=O)N3CCCCCC3)c2)CC1 | -23.3 |
| Cc1ccc(C(=O)N/C(=C\c2ccc(-c3cccc([N+](=O)[O-])c3)o2)C(=O)NC(C)(C)C)cc1 | 1.94 |
| CCc1ccccc1NC(=S)N1CCC(C(=O)c2ccc(F)cc2)CC1 | -63 |
| Cc1nc2ccc(N)cc2c(=O)n1Cc1ccc(Cl)cc1 | -11.4 |
| CCCCNC(=O)C1CCC(CNS(=O)(=O)c2c(C)cc(C)cc2C)CC1 (centres unmarked) | 3.09 |
| COc1cccc(-c2nn[nH]n2)c1O | 9.02 |
| COc1ccccc1CNC(=O)C(=O)c1cn(CC(=O)N2CCCC2)c2ccccc12 | 15.1 |
| O=C(c1ccccc1F)N1CCN(c2ccccn2)CC1 | 4.54 |
| CN(CC(=O)Nc1cccc(F)c1)C(=O)C1CCN(C(=O)c2ccc(Cl)cc2)CC1 | -55.5 |
| CCOC(=O)C1(CCOc2ccccc2)CCN(Cc2ccc(C(=O)OC)cc2)CC1 | -49.9 |
| COc1cccc(C(=O)C2CCCN(Cc3ccc4nsnc4c3)C2)c1 (centres unmarked) | -26 |
| CCn1c(SCc2ccc(C(=O)Nc3cc(C)cc(C)c3)cc2)nnc1-c1ccncc1 | -59.2 |
| COc1cccc(NC(=O)Nc2ccccc2C(N)=O)c1 | 1.99 |
| COc1ccc(CC(=O)Nc2c(C(=O)N3CCN(c4ccccc4)CC3)oc3ccccc23)cc1OC | -32.4 |
| CCN(CC)CCNc1ncnc2c1[nH]c1ccc(OC)cc12 | -63.4 |
| CN(C)CCCOc1ccc(Cl)cc1Br.O=C(O)C(=O)O | -69.3 |
| CCc1nn(CCCN2CCN(c3cccc(Cl)c3)CC2)c(=O)n1CCOc1ccccc1.Cl | -65 |
| CCOc1ccc(C(C(=O)NC2CCCCC2)N(C(=O)Cc2cccs2)c2ccc(-n3cnnn3)c(OC)c2)cc1 (centres unmarked) | -15.7 |
| CCOC(=O)C1(CCOc2ccccc2)CCN(Cc2ccc(CO)o2)CC1 | -73.8 |
| Cc1ccc(C)c(C(=O)CSc2n[nH]c(-c3ccncc3)n2)c1 | -0.0279 |
| COc1ccc(/C(C)=N/NC(=O)Cc2ccc(Cl)cc2)cc1 | 14.6 |
| COc1cc2nc(-c3cccs3)oc(=O)c2cc1OC | 4.77 |
| Cc1cc(N/N=C/c2ccccc2O)c2ccccc2n1 | -72.5 |

| SMILES | hERG current change (%, negative = inhibition) at 10uM [%] |
| --- | --- |
| CCOC(=O)c1ccc(NC(=S)NCc2ccco2)cc1 | -11.1 |
| O=C(Nc1ccc(S(=O)(=O)N2CCOCC2)cc1)c1ccco1 | -20.3 |
| Cc1cccc(C(=O)N2CCCCCC2)c1 | 2.61 |
| O=C1/C(=N\S(=O)(=O)c2cccs2)C([n+]2ccc(CCCc3ccccc3)cc2)=C([O-])c2ccccc21 | -70.5 |
| Cl.N=C(c1cccc([N+](=O)[O-])c1)N1CCCCCC1 | 2.26 |
| Cc1ccc(NC(=O)NCC2CCN(Cc3cccc(Cl)c3)CC2)c(Cl)c1 | -59.8 |
| COc1cc(C(=O)Nc2ccc3nc(N4CCN(C)CC4)cc(C)c3c2)cc(OC)c1OC | -38.7 |
| Cl.OC(COCc1ccc(Cl)cc1)CN1CCCCC1 (centres unmarked) | -35.8 |
| O=C(CC(C(=O)N1CCc2ccccc21)n1ccnc1)NCc1ccccc1 (centres unmarked) | -26.5 |
| CC[n+]1c(/C=C/c2ccc(N(C)C)cc2)ccc2ccccc21.[I-] | -72.9 |
| OCC[C@@H]1C[C@H](O)[C@@H](O)[C@@]2(Cc3ccccc3CCO2)O1 | 10.6 |
| O=C(NCc1ccc(N2CCCC2=O)cc1)c1cccc(Cl)c1 | 1.27 |
| CC1SCC(NC(=O)c2ccc(Cl)cc2)CS1 (centres unmarked) | -0.992 |
| O=C(Cc1cccs1)N1CCN(c2ccc(F)cc2)CC1 | -4.82 |
| C=CCC1(Nc2ccccc2)CC(C)N(C)CC1C.O=C(O)C(=O)O (centres unmarked) | -21.1 |
| O=C(COc1ccc(/C=N/NC(=O)C(=O)N2CCCCC2)cc1)Nc1ccccc1Cl | 15.9 |
| CC(C)N(C1=CC(=O)OC12CCCCC2)C(C)C | -0.582 |
| COc1ccc(S(=O)(=O)Nc2ccccn2)cc1 | 13.8 |
| Cc1c(CN(C)C)c2c(n1C)C(=O)c1ccc(Br)cc1-2.Cl | -37.3 |
| CCN(CC)CCn1c(=S)[nH]c2cc3c(cc2c1=O)OCO3 | -24.2 |
| Cc1cc2nc(CO)[nH]c2cc1C | 14.9 |
| O=c1ccn(Cc2ccccc2Cl)cc1 | 8.8 |
| COc1ccc(-c2csc3ncnc(N4CCN(S(=O)(=O)c5cccc(F)c5)CC4)c23)cc1 | -3.5 |
| O=C(c1ccc(CNS(=O)(=O)c2ccccc2)cc1)N1CCC2(CC1)OCCO2 | -4.16 |
| FC(F)(F)c1cnc(Sc2ncn[nH]2)c(Cl)c1 | 4.22 |

| SMILES | hERG current change (%, negative = inhibition) at 10uM [%] |
| --- | --- |
| CCc1noc(C)c1C(=O)OC(C)C(=O)Nc1cc([N+](=O)[O-])ccc1OC (centres unmarked) | -53.1 |
| COCCCn1c(=NC(=O)c2ccncc2)c(C#N)cc2c(=O)n3cccc(C)c3nc21 | -68 |
| Cc1ccc(CNC(=O)C2CCCN2C(=O)Nc2ccccc2)cc1 (centres unmarked) | -8.61 |
| CC(C)CNc1ncnc2c1sc1nc(N3CCOCC3)c3c(c12)CC(C)(C)OC3 | -4.77 |
| COc1c(O)ccc(/C=N/NC(=O)c2ccc3c(c2)OCCO3)c1[N+](=O)[O-] | 7.36 |
| Cc1ncc(CN2CCC(CO)(Cc3ccccc3)CC2)s1 | -7 |
| Cc1cccc(-c2onc3ccc(C4(C)OCCO4)cc23)c1 | -1.6 |
| C=CCn1c(=O)c(C=Nc2c(OC)cccc2[N+](=O)[O-])c(O)n(CCCC)c1=O | -23.8 |
| CC(=O)Nc1ccc(C(=O)OCC(=O)Nc2ccc([N+](=O)[O-])cc2C(F)(F)F)cc1 | 7.22 |
| CC(C)Cn1c(SCC(=O)NCc2ccc(Cl)cc2)nnc1-c1cccc(S(=O)(=O)N2CCOCC2)c1 | -52.9 |
| CC1(C)CC(=O)C2=C(C1)Oc1ncn(CCO)c(=N)c1C2c1ccccc1 (centres unmarked) | -35.3 |
| COc1ccc(C2CC(c3ccc([N+](=O)[O-])cc3)=NN2C(C)=O)cc1 (centres unmarked) | -64.5 |
| CCOc1nc(Nc2ccccc2)nc(OCC)n1 | -21.7 |
| COc1cc(C)ccc1OCc1cc(C(=O)NCCN2CCOCC2)no1 | 2.08 |
| CCOC(=O)c1cnc2c(C)cc(Cl)cc2c1NCCCN1CCOCC1 | 1.44 |
| Cn1cc(CN2CCC(C(=O)Nc3ccc(Oc4ccccc4F)cc3)CC2)cn1 | -65.6 |
| CCC(O)(CC)C(=O)N/N=C/c1cc(Br)cc(Br)c1O | -1.02 |
| CCOC(=O)c1c(CN2CCCCC2)oc2ccc(O)cc12.Cl | -54.3 |
| CN(C)CCCn1c2c(c(SCC(=O)Nc3ccc4c(c3)OCCO4)nc1=O)CCC2 | -12.2 |
| Cc1nnc(NC(=O)C2=COCCO2)s1 | 7.13 |
| CCOC(=O)c1ccc(NS(=O)(=O)c2c(C)nc3sccn3c2=O)cc1 | 1.63 |
| Cl.Clc1ccccc1CNC1CN2CCC1CC2 (centres unmarked) | -3.27 |
| O=C(Nc1ccc(S(=O)(=O)Nc2cnc3ccccc3n2)cc1)c1ccccc1Br | -10.5 |
| Cc1cccc(C)c1NC(=O)CN(C)C(=O)c1ccc(-c2cccc(C(F)(F)F)c2)o1 | -12.5 |
| Cc1ccc(CSc2sc(C(=O)c3ccccc3)c(N)c2C#N)cc1 | 6.41 |

| SMILES | hERG current change (%, negative = inhibition) at 10uM [%] |
| --- | --- |
| COc1ccc(/C=N/OC(=O)Nc2ccccc2)cc1[N+](=O)[O-] | -58.4 |
| COc1ccc(-c2cc(C(=O)N3CCN(C(=O)c4ccco4)CC3)[nH]n2)cc1 | -31.6 |
| Cc1ccc(NC(=O)COC(=O)COc2ccc3ccc(=O)oc3c2)cc1[N+](=O)[O-] | 3.51 |
| O=C1CC2(CCN(C(=O)C3CC(=O)N(c4ccc(F)cc4)C3)CC2)Oc2ccccc21 (centres unmarked) | -78.7 |
| O=C(CN1CCN(Cc2ccccc2F)C1=O)NC1CCCC1 | 1.87 |
| O=C(COc1ccc(C(=O)NCCc2ccccc2)cc1)Nc1ccccc1 | 7.64 |
| Cc1ccc(-c2nnc(SCC(=O)NNC(=O)COc3cccc4ccccc34)n2C)cc1 | 5.74 |
| Cc1nn(CC(=O)Nc2cc(S(=O)(=O)N(C)C)ccc2Cl)c(C)c1[N+](=O)[O-] | -20.9 |
| CCOC(=O)c1c(NC(=O)CCN2C(=O)c3ccccc3C2=O)sc(C(=O)OC(C)C)c1C | -4.35 |
| Cn1c(=O)c2c(nc(N3CCOCC3)n2CCSc2ncccn2)n(C)c1=O | 0.639 |
| O=C(CN(C(=O)c1ccc(Cl)cc1)N1C(=O)C2CCCCC2C1=O)c1ccc(Cl)cc1 (centres unmarked) | 15.1 |
| COc1ccccc1N1CCN(C(=O)c2sc3nc(-c4ccc(F)cc4)cn3c2C)CC1 | -34 |
| CC1CN(CCCCOc2cccc(Oc3ccccc3)c2)CC(C)O1.O=C(O)C(=O)O (centres unmarked) | -35.9 |
| CC(C)Cc1nnc(NC(=O)CCC(=O)N2CCN(c3ccc(Cl)cc3)CC2)s1 | -3.51 |
| CCOC(=O)C1CCN(C(=O)Nc2ccc3c(c2)nc(C)n3C)CC1 | 0.694 |
| Fc1ccc(N/N=C/c2ccncc2)c(F)c1 | -9.23 |
| CNCc1ccccc1OCc1ccccc1F.Cl | -4.37 |
| COc1ccc(N2CCN(CC(O)COc3cc(C)cc(C)c3)CC2)cc1.Cl (centres unmarked) | -48.8 |
| CCC(=O)N(CCCN(C)C)c1nc(-c2cc(OC)ccc2OC)cs1.Cl | -37.3 |
| CCCCCCN1C=CC(=C2C(=O)c3ccccc3C2=O)C=C1 | 10.5 |
| S=c1[nH]nc(Nc2cccc3ccccc23)s1 | 16.3 |
| Cc1cc(C)c2nc(NNC(=O)c3cc(-c4cccs4)nc4ccccc34)sc2c1 | 18.3 |
| Cc1c(C(=O)N2CCN(c3ccccc3F)CC2)sc2ncn(CC(=O)N3CCOCC3)c(=O)c12 | -3.64 |
